Source: PubChem
The sample as a whole holds a higher share of hits than the screen did.
GALK inhibitor – galactokinase (human) inhibition. Potency, µM (top dose mostly 57.5 µM), for the others: top-dose activity change, negative = inhibition, hits mostly inhibitors. Purified GALK, Kinase-Glo residual ATP luminescence. 270,000 compounds, 0.007% hits; further: potency means the concentration at half of the fitted maximal effect
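Galactose (100 uM) and ATP (35 uM) were turned over by 5 nM GALK for 1 h at RT. Kinase-Glo Plus then converted the remaining ATP into a luminescent signal.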
JMJD2E inh – blocks human JMJD2E demethylase activity | B2RXH2 | JMJD2E catalytic domain, FDH-coupled NADH fluorescence (FDH is formaldehyde dehydrogenase) | Potency, µM (highest dose often 57.1 µM), for the others: top-dose activity change, negative = inhibition, actives largely listed as inhibitors | 230,000 compounds, 1.6% hits | AID 2147; active means well fitted inhibition curve with a large enough effect, not every such curve was filed as active; inconclusive means small, poorly fitted or top-dose-only effect, or another doubt; inactive means no such curve, though single readings can be large or run the other way;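 further: potency means the concentration at half of the fitted maximal effect; 0% = wells with enzyme and -100% = buffer wells without enzyme; nearly all actives have a fitted effect of over 50% in size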
Anesthetic bind – candidate novel general anesthetic via apoferritin binding | P02791 | Potency, µM (series often up to 77.5 µM), inactives show top-dose activity change, negative = displacement, actives largely listed as inhibitors | apoferritin/1-aminoanthracene competitive binding, fluorescence | 350,000 compounds, 0.074% hits; further: potency means the concentration at half of the fitted maximal effect; nearly all actives have a fitted effect of over 20% in size
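In PBS, apoferritin at 10 uM is loaded with 1-AMA from a 50% saturated solution. After 10 min of compound exposure at ambient temperature, reduced 535 nm fluorescence indicates probe displacement.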
CtBP-E1A blk – CtBP/E1A binding inhibition | AlphaScreen GST-E1A/His-CtBP binding, 1536-well; hits give low values | activity change, % (no concentration beside the values) | 340,000 compounds, 0.49% hits | AID 651724; in the data active means activity change below about -65%; inconclusive means mostly about -30% to -63%
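AlphaScreen with 125 nM GST-E1A and 125 nM His-CtBP (5X stocks) in Tris pH 8.0, 300 mM NaCl, BSA, Tween 20, TCEP. Compounds preincubated 2 h at 37 deg C, then glutathione donor/nickel acceptor beads added for 1 h at 37 deg C in dark.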
Eya2 inh – Eya2 (human) phosphatase inhibition | AID 488837 | 330,000 compounds, 0.006% hits | Potency, µM (series often up to 76.9 µM), for the others: at the top dose activity, negative = inhibition, hits mostly inhibitors | recombinant Eya2, OMFP fluorescence dephosphorylation (OMFP is methylfluorescein phosphate); further: potency means the concentration at half of the fitted maximal effect
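Eya2 (0.2 uM) preincubated 10 min at ambient with compound, then OMFP substrate added at 50 uM; 10 min reaction in 50 mM HEPES pH 7.5, 50 mM NaCl, 5 uM MgCl2, 0.05% BSA, 1 mM DTT. Fluorescence read at Ex 485/Em 525 nm.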
Six1-Eya2 blk – Six1/Eya2 interaction inhibition | Q15475+O00167 | AlphaScreen GST-Six1/His-Eya2 binding, biochemical; hits give low values | activity change, % (test concentration not listed) | 360,000 compounds, 0.56% hits; in the data active means activity change below about -65%; inconclusive means mostly about -30% to -63%
Target sequence (O00167 whole entry, looked up): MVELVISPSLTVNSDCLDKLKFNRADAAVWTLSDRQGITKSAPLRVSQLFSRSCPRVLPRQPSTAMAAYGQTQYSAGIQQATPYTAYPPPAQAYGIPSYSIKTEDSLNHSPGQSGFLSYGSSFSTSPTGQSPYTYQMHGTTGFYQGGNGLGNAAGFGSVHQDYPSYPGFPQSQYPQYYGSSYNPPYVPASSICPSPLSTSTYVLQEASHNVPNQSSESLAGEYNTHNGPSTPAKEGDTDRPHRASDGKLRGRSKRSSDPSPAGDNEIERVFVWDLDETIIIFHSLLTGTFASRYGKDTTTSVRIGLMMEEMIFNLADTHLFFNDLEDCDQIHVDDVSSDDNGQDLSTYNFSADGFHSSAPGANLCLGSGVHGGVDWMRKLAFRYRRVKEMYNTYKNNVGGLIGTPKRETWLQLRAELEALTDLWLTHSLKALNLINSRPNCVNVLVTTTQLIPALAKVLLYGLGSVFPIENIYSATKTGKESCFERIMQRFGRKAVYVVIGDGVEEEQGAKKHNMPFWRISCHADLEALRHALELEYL
Target sequence (Q15475 whole entry, looked up): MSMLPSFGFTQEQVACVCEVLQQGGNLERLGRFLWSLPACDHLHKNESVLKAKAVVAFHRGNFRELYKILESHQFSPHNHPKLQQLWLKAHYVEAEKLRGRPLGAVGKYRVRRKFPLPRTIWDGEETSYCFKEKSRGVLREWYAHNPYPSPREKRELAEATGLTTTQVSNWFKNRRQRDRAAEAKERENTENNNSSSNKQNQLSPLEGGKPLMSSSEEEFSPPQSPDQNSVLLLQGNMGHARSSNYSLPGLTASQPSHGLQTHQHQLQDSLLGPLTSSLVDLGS
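Homogeneous AlphaScreen proximity assay pairing GST-Six1 with His-tagged Eya2 (added as 5X mix: 250 nM and 500 nM) in 50 mM Tris pH 8.0, 300 mM NaCl, 1 mM TCEP. Glutathione donor and nickel acceptor beads; 1 h, 37 °C, dark.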
Numbers without * were called inactive; [ ] = dose if it differs, or a comment. Unless noted, the call rests on the fitted dose curve; in most records, active means well fitted curve in the direction sought with a large enough effect; inconclusive means small, poorly fitted or top-dose-only effect, or another doubt; inactive means no such curve, though single readings can be large; an effect the other way counts as inactive or inconclusive. Unless noted, on the % scale 0 is the no-effect control and ±100 the full control effect.

COc1ccccc1NCC(=O)N/N=C/c1c(O)ccc2ccccc12 was read as GALK inhibitor 0%, Anesthetic bind -6%, CtBP-E1A blk -21, Eya2 inh -19% and Six1-Eya2 blk -11.
CCN(CC)c1ccc(/C=N/NC(=O)CCC(=O)NCc2ccccc2)c(O)c1 was read as GALK inhibitor -1%, JMJD2E inh 25µM*, Anesthetic bind -5%, CtBP-E1A blk inconclusive, Eya2 inh -2% and Six1-Eya2 blk -27.
CC(=NNC(=S)N1CCN(c2ccccn2)CC1)c1nccs1 was read as CtBP-E1A blk -94* and Six1-Eya2 blk -91*.
`N#CC1=C(N)SC(N)=C(C#N)C1c1ccc(C(F)(F)F)cc1` gave GALK inhibitor 2%, JMJD2E inh 13µM*, Anesthetic bind -11% and Eya2 inh 9%.
Screening CC(C)C[C@@H](CC(=O)N[C@@H](CCC(=O)O)CC(=O)O)NC(=O)[C@@H]1CCCC[C@H]1NC(=O)C[C@H](CCCN)NC(=O)C[C@H](Cc1c[nH]c2ccccc12)NC(=O)[C@@H]1CCCC[C@H]1N returned JMJD2E inh -17%.
Screening COc1cc2c(cc1OC)C(c1ccccc1)CN(C)CC2 (stereo not given) returned JMJD2E inh 2%.
Screening S=c1[nH]nc(-c2ccco2)n1/N=C/c1ccccn1 returned GALK inhibitor 0%, JMJD2E inh -29%, Anesthetic bind -3% and Eya2 inh -2%.
CNC1CC(N)[C@H](O)[C@@H](O[C@@H]2OC(CO)C3OC4(OC(C(N)CO)C(O)C(O)C4O)O[C@@H]3[C@H]2O)C1O (stereo not given in full) was read as JMJD2E inh 7% and Anesthetic bind 4%.
For CC(=NNC(=S)N1CC2CCC(CC2)C1)c1cnccn1 the results were CtBP-E1A blk -94* and Six1-Eya2 blk -92*.
Screening COc1ccc(COC(=O)N/N=C2/C[C@@H](O)[C@@H](O)[C@@H]3[C@H]4C(=O)N(c5ccc(F)cc5F)C(=O)[C@@H]4CC[C@H]23)cc1 returned Anesthetic bind 0%[15.3 µM].
For Cc1c(Nc2cc(Cl)c3nonc3c2[N+](=O)[O-])c(=O)n(-c2ccccc2)n1C the results were GALK inhibitor -1%, JMJD2E inh 0%, Anesthetic bind -24%, Eya2 inh -3% and Six1-Eya2 blk -88*.
Cc1ccc(C)c(N2C(=N)S/C(=C\c3ccc(-c4ccccc4C(=O)O)o3)C2=O)c1 was read as GALK inhibitor -7%, JMJD2E inh -28%, Anesthetic bind -1%, CtBP-E1A blk inconclusive, Eya2 inh 13% and Six1-Eya2 blk -72*.
`CN(C)[C@@H]1C(=O)C(C(N)=O)=C(O)[C@]2(O)C(=O)C3=C(O)c4c(O)ccc(Cl)c4[C@H](O)[C@H]3C[C@@H]12` gave JMJD2E inh inconclusive and Anesthetic bind 6%[29.3 µM].
Screening O=C(c1ccc(S(=O)(=O)N2CCCC2)cc1)N1CCCCC1 returned CtBP-E1A blk -6, Eya2 inh 17% and Six1-Eya2 blk -5.
For N/C(=N\NC(=O)Nc1ccc(Cl)cc1)c1ccccn1 the results were JMJD2E inh 18%, Anesthetic bind 3%, CtBP-E1A blk -76*, Eya2 inh -5% and Six1-Eya2 blk inconclusive.
For COC(=O)c1ccc(C(NC(=O)OCc2ccccc2)/C(F)=C/[C@@H](C)C(=O)N[C@@H](CO)Cc2ccccc2)cc1 (stereo not given in full) the results were JMJD2E inh -8% and Anesthetic bind -6%.
`COC(=O)c1ccc(-c2nc3cc(Cl)c(N)cc3s2)cc1` gave GALK inhibitor 3%, JMJD2E inh 2.5µM*, Anesthetic bind 14%, CtBP-E1A blk 8, Eya2 inh -18% and Six1-Eya2 blk 32.
`COc1cc([N+](=O)[O-])cc(/C=N/NC(=O)C(C)Nc2ccccc2C)c1O` (stereo not given) gave JMJD2E inh inconclusive, Anesthetic bind -9%, CtBP-E1A blk -73*, Eya2 inh 4% and Six1-Eya2 blk inconclusive.
COc1ccc(S(=O)(=O)N(CCc2ccccc2)CC(=O)Nc2ccc(C)c(C)c2)cc1OC was read as Anesthetic bind 81%.
OC[C@@H](O)[C@@H](O)CCc1ccccc1 was read as JMJD2E inh -4%.
`Cc1ccc(C(=O)O)cc1-c1ccc(/C=C2/NC(=O)N(c3ccccc3)C2=O)o1` gave GALK inhibitor -1%, JMJD2E inh inconclusive, Anesthetic bind -7%, CtBP-E1A blk -20, Eya2 inh 14% and Six1-Eya2 blk -74*.
Screening COc1cccc(CNC(=O)C2CCCN(c3nn4cc(-c5ccc(C)cc5)nc4s3)C2)c1 (stereo not given) returned Anesthetic bind 41%.
Screening Cc1cc(OI)c(C(C)C)cc1-c1cc(C(C)C)c(OI)cc1C returned Anesthetic bind -9%.
Screening O=S1(=O)C2CC3CCC2(CN1Cc1cccc(F)c1)O3 (stereo not given) returned Anesthetic bind -7%.
Screening O=C(O)c1cccc(NC(=S)N/N=C/c2cccc(O)c2)c1 returned GALK inhibitor 3%, JMJD2E inh -5%, Anesthetic bind 2%, CtBP-E1A blk -7, Eya2 inh 10% and Six1-Eya2 blk -1.
`C=CCOC(=O)N[C@H](/C(C(=O)OC)=C(\C)NCc1ccccc1)c1ccc2c(c1)OCO2` gave JMJD2E inh -5%.
Cc1ccccc1NC(=S)Nc1cccc2cnccc12 was read as GALK inhibitor 1%, JMJD2E inh -15%, Anesthetic bind -23%, CtBP-E1A blk -1, Eya2 inh -1% and Six1-Eya2 blk 7.
Screening N#Cc1nc(-c2ccc(OCc3ccccc3)cc2)oc1NCCCn1ccnc1 returned GALK inhibitor -3%, JMJD2E inh inconclusive, Anesthetic bind -12%, CtBP-E1A blk -1, Eya2 inh -5% and Six1-Eya2 blk -8.
Screening CN(C)S(=O)(=O)c1ccc(SCC(=O)Nc2cccc(S(=O)(=O)N3CCCC3)c2)nc1 returned Six1-Eya2 blk 2.
`Nc1ccc(Br)c2c1C(=O)c1ccccc1C2=O` gave GALK inhibitor -2%, JMJD2E inh 6%, Anesthetic bind inconclusive, CtBP-E1A blk -75*, Eya2 inh -6% and Six1-Eya2 blk inconclusive.
